Test results reported in PubChem BioAssay AID504333 (National Center for Advancing Translational Sciences (NCATS), 2011).
In all, about 360,000 compounds went through this assay and about 16,000 (4.4%) were called active. Not shown: some 9% with an inconclusive outcome. The entries come from a sample that favours actives as a whole. Unmarked numbers belong to inactive results. Calls come from the whole dose curve; as a rule, active = well fitted inhibition curve with a large enough effect; inconclusive = small, poorly fitted or top-dose-only effect; inactive = no such curve, though single readings can be large or run the other way.

Biological target: Bromodomain adjacent to zinc finger domain protein 2B (Homo sapiens) (UniProt Q9UIF8)
Assay: qHTS Assay for Inhibitors of BAZ2B; note: nearly all actives have a fitted effect of over 60% in size
Settings: AlphaScreen BAZ2B-H3K14Ac peptide displacement; series mostly up to 114 µM; activity change, negative = inhibition: at the top concentration
Text: BAZ2B (bromodomain adjacent to zinc finger domain, 2B) belongs to a family of ubiquitously expressed bromodomain containing proteins, which biological function has not yet been elucidated. […] The interaction of BAZ2B with ISWI mediated by the BAZ1 motif has recently been described. […] The protocol is based on the AlphaScreen (PerkinElmer) displacement assay developed by NCGC [5], but uses the peptide ligand Biot-H3K14Ac, a high affinity binding partner for BAZ2B, in an AlphaScreen format. Although AlphaScreen has significant advantages with its utility in a variety of epigenetic target assays, the primary screening data provided in this deposition should be used with caution due to the prevalence of screening artifacts. The top compound concentration tested was 110uM in this assay, which increases number of actives and potential artifacts. An AlphaScreen counterscreen is highly recommended to be run against any putative actives to eliminate non-specific artifacts. Alternatively, one can use other AlphaScreen assays in PubChem to filter out promiscuous hits. Eberharter, A. et al. ACF1 improves the effectiveness of nucleosome mobilization by ISWI through PHD-histone contacts. The EMBO journal 23, 4029-4039. 2004. PMID: 15457208 [2] Jones, M.H. et al. A novel family of bromodomain genes. Genomics 63, 40-45. 2000. PMID: 10662543 [3] Yasgar, et al. Compound Management for Quantitative High-Throughput Screening. JALA. 2008 Apr;13(2):79-89. PMID: 18496600 [4] Inglese, et al. Quantitative high-throughput screening: a titration-based approach that efficiently identifies biological activities in large chemical libraries. Proc Natl Acad Sci. 1;103(31):11473-8. 2006. PMID: 16864780 [5] Quinn et al. A chemiluminescence-based method for identification of histone lysine methyltransferase inhibitors. Mol Biosyst 6(5): 782-8. 2010. PMID: 20567762 [6] Baell,Holloway. New substructure filters for removal of pan assay interference compounds (PAINS) from screening libraries and for their exclusion in bioassays. J Med Chem. 53(7):2719-40. 2010. PMID: 20131845 NIH Molecular Libraries Probe Production Network [MLPCN] NIH Chemical Genomics Center [NCGC] Structural Genomics Consortium (SGC) NIH Grant: 5U54 MH084681-02
To each well of a 1,536w plate, 2ul of BAZ2B protein (final 50nM) and 1ul biotinylated histone peptide acetylated at Lys14 [b-H3(5-23)K14Ac] (final 50nM) were added in 1x PBS buffer, pH 7.4, containing 0.01% Tween-20, using a nanoliter dispenser. Formation of a protein-peptide complex proceeded at room temperature for 30 min. A Kalypsys pin-tool was employed to transfer 23 nL of library compound solution in DMSO to each well. Following a 30 min incubation of the protein-peptide complex with compounds at room temperature, a mixture of 40 ug/mL each streptavidin-coated donor and nickel chelate acceptor AlphaScreen beads (final 10 ug/mL) were added in a 1ul dispense for a final volume of 4ul. A brief centrifugation followed (1000rpm, 1 min) and were then incubated protected from the light for 20 min at room temperature. Plates were read on an EnVision multilabel plate reader using the 1,536 plate HTS AlphaScreen aperture (excitation time 80 ms, measurement time 240 ms).
% is set by controls: 0 for no effect and ±100 for the full control effect; potency is the fitted concentration of half-maximal effect.

Chain of Bromodomain adjacent to zinc finger domain protein 2B (Homo sapiens) (Q9UIF8 whole entry, looked up, the tested form may be a part): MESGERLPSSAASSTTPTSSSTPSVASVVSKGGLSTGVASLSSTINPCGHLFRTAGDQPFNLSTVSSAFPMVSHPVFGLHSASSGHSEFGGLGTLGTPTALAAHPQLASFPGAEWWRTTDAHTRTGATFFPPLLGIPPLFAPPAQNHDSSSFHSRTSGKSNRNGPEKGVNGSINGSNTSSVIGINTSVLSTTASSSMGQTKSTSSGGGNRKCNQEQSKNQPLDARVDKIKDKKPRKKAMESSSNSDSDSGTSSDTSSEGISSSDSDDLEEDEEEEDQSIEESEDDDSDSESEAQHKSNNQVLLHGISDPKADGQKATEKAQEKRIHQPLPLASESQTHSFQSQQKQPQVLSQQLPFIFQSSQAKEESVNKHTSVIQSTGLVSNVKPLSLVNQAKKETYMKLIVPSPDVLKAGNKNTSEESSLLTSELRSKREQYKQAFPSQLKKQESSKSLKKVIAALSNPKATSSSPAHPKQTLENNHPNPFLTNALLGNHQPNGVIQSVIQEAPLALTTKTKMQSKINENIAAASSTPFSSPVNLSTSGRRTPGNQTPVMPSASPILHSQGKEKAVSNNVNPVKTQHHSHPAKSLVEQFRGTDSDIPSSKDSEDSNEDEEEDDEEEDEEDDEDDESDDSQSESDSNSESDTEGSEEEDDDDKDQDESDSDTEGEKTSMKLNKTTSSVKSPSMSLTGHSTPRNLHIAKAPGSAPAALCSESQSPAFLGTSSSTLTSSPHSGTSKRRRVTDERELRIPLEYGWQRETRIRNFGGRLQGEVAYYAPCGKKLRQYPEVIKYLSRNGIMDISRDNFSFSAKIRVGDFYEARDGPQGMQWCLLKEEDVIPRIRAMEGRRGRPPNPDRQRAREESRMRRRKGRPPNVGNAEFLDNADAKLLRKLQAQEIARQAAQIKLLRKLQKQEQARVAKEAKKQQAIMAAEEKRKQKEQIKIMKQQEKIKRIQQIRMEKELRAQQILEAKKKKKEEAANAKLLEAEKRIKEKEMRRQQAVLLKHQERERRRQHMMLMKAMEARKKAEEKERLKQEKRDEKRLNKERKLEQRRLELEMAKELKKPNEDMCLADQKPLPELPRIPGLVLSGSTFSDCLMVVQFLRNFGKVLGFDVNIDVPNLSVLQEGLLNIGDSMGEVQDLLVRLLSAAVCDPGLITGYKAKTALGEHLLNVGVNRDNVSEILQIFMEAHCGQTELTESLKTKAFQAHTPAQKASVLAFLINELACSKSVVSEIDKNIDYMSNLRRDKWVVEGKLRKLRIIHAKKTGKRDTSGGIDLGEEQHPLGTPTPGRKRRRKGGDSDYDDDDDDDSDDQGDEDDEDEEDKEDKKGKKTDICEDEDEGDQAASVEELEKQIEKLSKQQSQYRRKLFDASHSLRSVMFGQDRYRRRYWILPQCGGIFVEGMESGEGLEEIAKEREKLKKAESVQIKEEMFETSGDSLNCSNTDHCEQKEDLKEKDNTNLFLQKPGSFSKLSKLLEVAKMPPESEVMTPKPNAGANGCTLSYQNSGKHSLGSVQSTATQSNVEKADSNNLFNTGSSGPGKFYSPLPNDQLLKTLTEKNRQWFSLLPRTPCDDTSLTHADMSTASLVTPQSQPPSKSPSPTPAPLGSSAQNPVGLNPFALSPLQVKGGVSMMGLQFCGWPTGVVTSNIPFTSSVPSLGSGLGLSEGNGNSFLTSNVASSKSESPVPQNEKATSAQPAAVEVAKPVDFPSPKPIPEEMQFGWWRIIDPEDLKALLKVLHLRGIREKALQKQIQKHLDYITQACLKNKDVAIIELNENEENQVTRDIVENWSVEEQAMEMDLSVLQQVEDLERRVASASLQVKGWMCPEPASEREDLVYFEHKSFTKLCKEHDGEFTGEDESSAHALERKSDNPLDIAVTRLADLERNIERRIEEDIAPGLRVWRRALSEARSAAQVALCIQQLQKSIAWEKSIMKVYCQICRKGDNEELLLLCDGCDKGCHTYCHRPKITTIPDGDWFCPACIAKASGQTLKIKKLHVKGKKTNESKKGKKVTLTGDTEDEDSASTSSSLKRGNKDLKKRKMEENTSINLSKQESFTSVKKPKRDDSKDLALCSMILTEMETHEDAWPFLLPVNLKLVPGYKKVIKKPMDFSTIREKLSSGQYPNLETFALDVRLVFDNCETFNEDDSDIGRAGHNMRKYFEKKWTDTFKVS

SMILES	activity change, negative = inhibition	Potency
CSC1=N/C(=C\C=C\c2cccs2)C(=O)S1	–	11.2 µM (active)
Cc1nnc(N2CCC(C(=O)Nc3ccc(F)cc3)CC2)c2nn(-c3ccc(Cl)cc3)c(C)c12	-3.82%	–
CCOC(=O)c1ccc(NC(=O)C2CC(=O)N(c3ccc(C(C)C)cc3)C2)cc1 (configuration not stated)	-1.68%	–
CCOC(=O)c1ccccc1NC(=O)CSc1nc2ccccc2c(=O)[nH]1	-4.86%	–
Cc1cc(Cl)ccc1OCCCC(=O)NCc1ccccn1	-6.56%	–
O=C(NCCc1ccccc1)c1cnc2sc(N3CCCC3)nn2c1=O	-19.6%	–
CC(C)(C)c1ccc(Oc2ccc(N)cc2)cc1	–	39.8 µM (active)
O=C(CSc1nnc(-c2ccccc2F)o1)Nc1cccc(C(F)(F)F)c1	-13%	–
CCC(=O)Nc1ccccc1-c1nc2ccccc2n(CC(=O)Nc2ccc(C)c(C)c2)c1=O	-15.9%	–
COc1ccccc1NC(=O)c1cc(C2CC2)nc2c1c(C)nn2-c1ccc(C)cc1	12.9% [at 57.1 µM]	–
CCOC(=O)c1ccc(NC(=O)CCn2cnnn2)cc1	-21.4%	–
COc1ccc(N=C(C)c2sc3ccccc3c2O)cc1	-14.3%	–
Cc1cc(C)c(NC(=O)CCc2c(C)nc3c(c(C)nn3C(C)(C)C)c2C)c(C)c1	-12.1%	–
O=S(=O)(Nc1ccc2nc(-c3cccc(Cl)c3)oc2c1)c1ccccc1	-6.28%	–
COc1ccc(Br)cc1/C=N/NC(=O)c1cccc(S(=O)(=O)N2CCOCC2)c1	-15.1%	–
CCOC(=O)c1c(C)[nH]c(C)c1S(=O)(=O)N1CCC(C(=O)Nc2ccc(C)c(Cl)c2)CC1	2.17%	–
O=C(C1CC1)N1CCN=C1SCc1ccc(Cl)cc1	7.34%	–
NNc1nc2c(Cl)cccc2s1	–	44.7 µM (active)
O=C(Nc1ccc2nc(SCC(=O)N3CCCc4ccccc43)sc2c1)c1ccc(F)cc1	-4.11%	–
COc1cc(Nc2nc(-c3ccc(OC)c(OC)c3)nc3ccccc23)cc(OC)c1	-14.7%	–
Cc1ccc(CN2C(=O)N/C(=C/c3cc(C)n(-c4ccccn4)c3C)C2=O)cc1	-9.16%	–

SMILES	activity change, negative = inhibition	Potency
CC(=O)c1cc(C#N)c(N2CCCCC2)nc1C	–	56.2 µM (active)
Cc1ccc(CSCC(=O)N(C)CC(=O)Nc2ccc(C)cc2)cc1	1.11%	–
CCc1cccc(NC(=O)CSc2nccn2C)c1	-37.7%	–
Cc1cc(/C=C2/NC(=O)NC2=O)c(C)n1-c1cccnc1	-9.46%	–
Clc1cccc(Cl)c1OCCOCCNCc1ccccc1	–	56.2 µM (active)
Cc1nc2ccc(S(=O)(=O)N(CC(=O)Nc3ccc(F)cc3)Cc3ccccc3)cc2s1	-13%	–
COc1ccc(NC(=O)c2sc3nc(-c4cc5cccc(OC)c5oc4=O)[nH]c(=O)c3c2C)cc1	5.3%	–
COc1ccccc1CNC(=O)c1ccc(CS(=O)(=O)c2ccccc2)o1	-5.07%	–
c1ccc(COc2ccccc2CNCc2cccnc2)cc1	-30.5%	–
CSc1ccc(C2c3c(oc4ccccc4c3=O)C(=O)N2CCCN2CCOCC2)cc1 (configuration not stated)	-3.97%	–
CCCn1c2ccccc2c2cnn(CC(=O)NCCCOC(C)C)c(=O)c21	-7.08%	–
Cc1nn(-c2ccccn2)c2c1C(c1ccncc1)C1=C(CC(C)(C)CC1=O)N2 (configuration not stated)	-34.3%	–
COc1ccccc1/C=N/N1CCN(Cc2ccccc2Cl)CC1	–	44.7 µM (active)
COc1ccccc1-c1nnc(NC(=O)c2cccc(N3C(=O)CCC3=O)c2)o1	–	25.1 µM (active)
COc1ccccc1Nc1nc(N)nc(CN(C)C2CCCCC2)n1	–	10 µM (active)
CC(C)CC(=O)N1CCN(Cc2cccc(Cl)c2)CC1	-27.4%	–
COc1ccc(-c2nnc(SCC(=O)NC3CCCCC3)o2)cc1OC	11.7%	–
COc1ccc(CCNC(=O)c2ccc(CSCc3ccc(C)cc3)o2)cc1OC	-31.1%	–
COCCNC(=S)N/N=C/c1c(C)[nH]c2ccccc12	-32.2%	–
CC1CCN(S(=O)(=O)c2nnc(NC(=O)COc3ccccc3F)s2)CC1	0.509%	–
CCN(c1ccc(NC(=O)COC(=O)CCc2nc3ccccc3n2-c2ccccc2)cc1)C(C)C	–	25.1 µM (active)

SMILES	activity change, negative = inhibition	Potency
CN(CCOc1ccccc1)C(=O)c1cc(-c2ccco2)nc2ccccc12	–	44.7 µM (active)
O=C(CCc1ccccc1)Nc1nn[nH]n1	–	70.8 µM (active)
O=C(CCC1CCCN(Cc2ccc(O)c(Cl)c2)C1)NCc1ccccc1F (configuration not stated)	-15%	–
O=C(O)c1ccc(-n2nc(-c3ccccc3)c3ccccc3c2=O)cc1	2.92%	–
Cc1ccccc1CSc1nnc(Cn2c(=O)sc3ccccc32)n1C	-2.9%	–
COc1ccc(NC(C)=O)cc1NC(=O)CN1CCN(c2ccc(F)cc2)CC1	-18.2%	–
CC(C)c1ccc(Cc2nnc(NCCCO)[nH]c2=O)cc1	-1.73%	–
CC1CCC2(CC1)N=C(c1ccccc1)C(=O)N2CC(=O)Nc1ccc(F)c(Cl)c1 (configuration not stated)	-9.91%	–
COc1ccc(-c2nc3n(c2Br)CCC3)cc1	–	50.1 µM (active)
COc1ccc(Cn2cc(C(=O)c3ccc(C)cc3)c(=O)c3cc(OC)c(OC)cc32)cc1	-29.8%	–
Cc1c(CC(=O)N2CCN(C(=O)C3COc4ccccc4O3)CC2)c(=O)oc2c(O)c(O)ccc12 (configuration not stated)	–	7.94 µM (active)
C=CCSc1nnc(N2C(=O)C(O)=C(C(=O)c3ccco3)C2c2ccc(F)cc2)s1 (configuration not stated)	–	50.1 µM (active)
CCN(CC)C(=O)CSc1nc2cc3c(cc2c(=O)n1CCCC(=O)NCc1ccc2c(c1)OCO2)OCO3	-18.3%	–
CCn1c2ccccc2c2cc(NC(=O)COc3ccc(C)cc3C)ccc21	2.19%	–
CCOC(=O)c1cc2cc3ccccc3cc2oc1=O	-24.2%	–
Cc1ccc(CCNC(=O)c2ccc3c(c2)nc2n3CCC(C)C2)cc1 (configuration not stated)	-1.73%	–
COc1ccc(OC)c(NC(=O)CN2CCCN(Cc3cc(C)ccc3C)S2(=O)=O)c1	-18.8%	–
O=C(Cn1ccc(=O)[nH]c1=O)Nc1ccc(C(=O)O)c(O)c1	-11%	–
COc1ccccc1N1CCN(CC(=O)NC(=O)NCc2ccco2)CC1	-3.12%	–
Cc1ccc(Nc2c(-c3ccc(Cl)cc3)nc3sccn23)c(C)c1	–	28.2 µM (active)
